This is part of a sample that, as a whole, favours compounds with a hit. Of some 83,000 tested, about 20% had one in any assay.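 Results are percent growth after 48 hours of single-concentration exposure. 100 means growth as in untreated cells, lower positive values show inhibition; negative values down to -100 show cell death.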 Values without a mark were called inactive. The source made the active and inactive calls. The calls were made as follows: active = growth percent below 10; inactive = the rest.

Among the test systems are NCI-H23 lung; NCI-H322M lung; HOP-62 NSCLC; NCI-H460 lung; HOP-92 NSCLC; NCI-H522 lung; A549/ATCC NSCLC; 786-0 renal; COLO 205 colon; DU-145 prostate; K-562 leukemia; MALME-3M melanoma; MDA-MB-231 breast; RXF 393 renal; SF-268 CNS; SF-295 CNS; SF-539 CNS; UACC-257 melanoma; M14 melanoma; NCI-H226 lung.
Assay in all cases: NCI-60 one-dose screen, 48 h (100 = growth as untreated, 0 = no growth, -100 = all killed)
Conditions in all cases: 10 µM unless noted

For the compound `CC(C)c1ccc(C(=O)OC2CCCC2)cc1`, the growth with NCI-H23 lung was 100%; with NCI-H322M lung, 99.2%; in the assay on HOP-62 NSCLC, 93.1%; with NCI-H460 lung, 105%; in the assay on HOP-92 NSCLC it was 80.2%; in the assay on NCI-H522 lung it was 103%. Besides, the growth in the assay on A549/ATCC NSCLC is 117%; with 786-0 renal, 107%; in the assay on COLO 205 colon it was 103%; in the assay on DU-145 prostate, 106%; in the assay on K-562 leukemia, 120%; in the assay with MALME-3M melanoma, 101%. In addition, the growth was 103% with MDA-MB-231 breast; 118% in the assay with RXF 393 renal; 95.1% in the assay with SF-268 CNS; 106% in the assay with SF-295 CNS; 108% with SF-539 CNS; 125% in the assay on UACC-257 melanoma. Further, the growth in the assay with M14 melanoma was 93.9%.
`CC(=O)OC1CC2CCC1(C)C2(C)C` (stereo not given): the growth in the assay on NCI-H23 lung was 104%; in the assay on NCI-H460 lung it was 105%; in the assay with HOP-92 NSCLC, 84.1%; in the assay on A549/ATCC NSCLC, 101%; in the assay on 786-0 renal, 111%; with COLO 205 colon, 108%. For the same compound, the growth in the assay with DU-145 prostate is 110%; in the assay with MALME-3M melanoma, 98.7%; with MDA-MB-231 breast, 101%; with RXF 393 renal, 114%; in the assay with SF-268 CNS it was 104%; in the assay with SF-295 CNS, 94.5%. Besides, the growth in the assay on SF-539 CNS is 104%; with UACC-257 melanoma, 99.6%; with M14 melanoma, 106%.
On to `O=C(c1ccc(O)c(Br)c1)c1ccc(O)c(Br)c1`, for which the growth with NCI-H23 lung was 103%; in the assay with NCI-H322M lung, 113%; in the assay on HOP-62 NSCLC, 102%; with NCI-H460 lung, 111%; with HOP-92 NSCLC, 101%; with NCI-H522 lung it was 115%. Further, the growth in the assay with A549/ATCC NSCLC was 109%; in the assay with 786-0 renal, 107%; in the assay on COLO 205 colon, 112%; in the assay on DU-145 prostate, 87%; in the assay on MALME-3M melanoma it was 106%; with MDA-MB-231 breast, 101%. The growth was 107% in the assay with RXF 393 renal; 90.6% in the assay on SF-268 CNS; 118% in the assay with SF-295 CNS; 90.1% in the assay with SF-539 CNS; 110% in the assay with UACC-257 melanoma.
Turning to `O=C(Cc1nc2cc(Cl)c(Cl)cc2nc1CC(=O)c1cccnc1)c1cccnc1`, the growth is 88.1% in the assay with NCI-H23 lung; 78.4% in the assay on NCI-H322M lung; 86.3% with HOP-62 NSCLC; 82.6% in the assay with NCI-H460 lung; 78% with HOP-92 NSCLC; 58.8% with NCI-H522 lung. In addition, the growth is 93.5% with A549/ATCC NSCLC; 58.7% in the assay with 786-0 renal; 89.8% in the assay on COLO 205 colon; 93.5% in the assay with DU-145 prostate; 49.6% in the assay on K-562 leukemia; 65.5% with MALME-3M melanoma. For the same compound, the growth is 87.9% in the assay on RXF 393 renal; 82.2% in the assay with SF-268 CNS; 94.1% in the assay on SF-295 CNS; 78.7% in the assay with SF-539 CNS; 95.7% in the assay on UACC-257 melanoma; 76.5% in the assay with M14 melanoma.
Take `NNc1cccc([N+](=O)[O-])c1`: the growth was 103% in the assay with NCI-H226 lung; 89% with NCI-H322M lung; 108% in the assay on NCI-H460 lung; 122% in the assay on HOP-92 NSCLC; 61.4% in the assay with NCI-H522 lung; 96.7% with A549/ATCC NSCLC. The growth in the assay on 786-0 renal was 86.4%; with COLO 205 colon, 110%; in the assay with DU-145 prostate, 104%; in the assay with MALME-3M melanoma it was 101%; in the assay with MDA-MB-231 breast, 58.9%; with RXF 393 renal, 122%. The growth in the assay with SF-268 CNS was 72.6%; with SF-295 CNS it was 89.5%; in the assay on SF-539 CNS it was 100%; in the assay with UACC-257 melanoma it was 99%; in the assay on M14 melanoma, 99.9%.
Regarding `Oc1ccc(Cl)cc1Cc1cc(Cl)ccc1O`, the growth is -12.5% (active) in the assay with NCI-H23 lung; 79.6% in the assay on NCI-H322M lung; 70.6% in the assay with HOP-62 NSCLC; 11.5% in the assay with NCI-H460 lung; 5.48% (active) in the assay with NCI-H522 lung; 61% with A549/ATCC NSCLC. For the same compound, the growth is 75.5% in the assay with 786-0 renal; 110% with COLO 205 colon; 38.2% with DU-145 prostate; 21.1% in the assay with K-562 leukemia; 16.3% in the assay with MALME-3M melanoma; 23.3% in the assay on MDA-MB-231 breast. In addition, the growth in the assay on RXF 393 renal is 50.4%; in the assay on SF-268 CNS, 22.5%; in the assay with SF-295 CNS, 41.3%; in the assay on UACC-257 melanoma it was 41.6%; with M14 melanoma, 25.2%.
On to `C=C(C(N)=O)C(N)C(=O)O` (stereo not given), for which the growth with NCI-H23 lung was 110%; with NCI-H322M lung, 100%; in the assay with HOP-62 NSCLC, 110%; in the assay with NCI-H460 lung, 108%; in the assay on NCI-H522 lung it was 100%; in the assay on A549/ATCC NSCLC, 107%. Besides, the growth in the assay on 786-0 renal was 92.8%; in the assay with DU-145 prostate it was 99.9%; with K-562 leukemia it was 100%; in the assay with MALME-3M melanoma, 98%; in the assay on MDA-MB-231 breast, 108%; with RXF 393 renal, 111%. The growth in the assay on SF-268 CNS was 106%; in the assay with SF-295 CNS, 112%; with SF-539 CNS it was 110%; in the assay on UACC-257 melanoma, 112%; with M14 melanoma, 90.7%.
On to `Cc1c(O)ccc(SC#N)c1C`, for which the growth with NCI-H23 lung is 98%; in the assay with NCI-H322M lung it was 117%; in the assay on HOP-62 NSCLC, 100%; with NCI-H460 lung it was 99.5%; with HOP-92 NSCLC, 92.2%; with A549/ATCC NSCLC, 108%. Further, the growth was 96.9% in the assay on COLO 205 colon; 115% in the assay with DU-145 prostate; 104% in the assay with K-562 leukemia; 129% in the assay with MALME-3M melanoma; 84.9% with MDA-MB-231 breast; 112% with RXF 393 renal. The growth in the assay on SF-268 CNS is 87.1%; in the assay with SF-295 CNS, 129%; in the assay on SF-539 CNS it was 94.2%; in the assay on UACC-257 melanoma, 107%; with M14 melanoma it was 97.4%.
`CCCCCCN(CCCCCC)CCCNc1nccc2ccccc12`: the growth with NCI-H23 lung was 12%; in the assay with NCI-H322M lung it was 28.7%; in the assay with NCI-H460 lung, 3.2% (active); with HOP-92 NSCLC, -14.6% (active); in the assay on NCI-H522 lung, 4.1% (active); with A549/ATCC NSCLC, 14.3%. Moreover, the growth with 786-0 renal is 5.89% (active); in the assay on COLO 205 colon, -66% (active); with DU-145 prostate, 26.5%; with K-562 leukemia, 0.764% (active); with MALME-3M melanoma, -58.6% (active); in the assay on MDA-MB-231 breast, 1.89% (active). For the same compound, the growth is 29.5% in the assay with RXF 393 renal; 33.2% in the assay with SF-268 CNS; -50.8% (active) in the assay on SF-295 CNS; -23.2% (active) in the assay on SF-539 CNS; 41.7% with UACC-257 melanoma; -41.3% (active) in the assay on M14 melanoma.

Source of the values: PubChem BioAssay (NCI).
